# Columns and labels:
# [1] = target: T1, Ephrin type-A receptor 3 (Homo sapiens) (UniProt P29320); conditions: at 10 µM
# T1 sequence (whole entry): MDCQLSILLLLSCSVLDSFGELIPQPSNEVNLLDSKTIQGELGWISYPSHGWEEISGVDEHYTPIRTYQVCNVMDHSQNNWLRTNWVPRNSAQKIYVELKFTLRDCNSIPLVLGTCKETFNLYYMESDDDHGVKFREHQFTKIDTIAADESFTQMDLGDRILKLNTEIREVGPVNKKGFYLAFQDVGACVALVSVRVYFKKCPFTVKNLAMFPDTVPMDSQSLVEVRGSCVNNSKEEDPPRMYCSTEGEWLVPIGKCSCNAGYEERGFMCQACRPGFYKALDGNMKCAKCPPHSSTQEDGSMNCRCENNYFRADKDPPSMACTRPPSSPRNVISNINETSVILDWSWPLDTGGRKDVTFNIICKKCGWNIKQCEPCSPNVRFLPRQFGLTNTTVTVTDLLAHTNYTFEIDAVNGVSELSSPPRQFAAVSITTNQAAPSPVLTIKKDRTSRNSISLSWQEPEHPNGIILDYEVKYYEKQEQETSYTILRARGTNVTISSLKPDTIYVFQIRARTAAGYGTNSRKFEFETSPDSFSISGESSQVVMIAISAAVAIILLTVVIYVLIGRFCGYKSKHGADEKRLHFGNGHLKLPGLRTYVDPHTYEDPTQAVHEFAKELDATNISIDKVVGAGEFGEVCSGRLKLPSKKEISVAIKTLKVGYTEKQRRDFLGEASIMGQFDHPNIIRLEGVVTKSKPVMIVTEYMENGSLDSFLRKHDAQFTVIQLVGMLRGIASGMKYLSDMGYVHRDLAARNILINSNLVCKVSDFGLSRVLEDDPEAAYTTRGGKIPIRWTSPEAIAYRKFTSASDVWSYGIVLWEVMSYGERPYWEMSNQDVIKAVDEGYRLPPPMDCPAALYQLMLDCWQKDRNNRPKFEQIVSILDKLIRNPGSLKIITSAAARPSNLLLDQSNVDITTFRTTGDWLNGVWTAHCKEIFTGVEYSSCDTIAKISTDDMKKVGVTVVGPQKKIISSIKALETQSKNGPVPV
# [2] = target: Ephrin type-A receptor 4 (Homo sapiens) (UniProt P54764); conditions: at 1 µM
# [3] = target: Ephrin type-A receptor 4 (Homo sapiens) (UniProt P54764); conditions: at 10 µM
# [4] = target: Ephrin type-A receptor 5 (Homo sapiens) (UniProt P54756); conditions: at 1 µM
# [5] = target: Ephrin type-A receptor 5 (Homo sapiens) (UniProt P54756); conditions: at 10 µM
# [6] = target: Ephrin type-A receptor 7 (Homo sapiens) (UniProt Q15375); conditions: at 1 µM
# [7] = target: Ephrin type-A receptor 7 (Homo sapiens) (UniProt Q15375); conditions: at 10 µM
# [8] = target: T2, Ephrin type-B receptor 1 (Homo sapiens) (UniProt P54762); conditions: at 1 µM
# T2 sequence (whole entry): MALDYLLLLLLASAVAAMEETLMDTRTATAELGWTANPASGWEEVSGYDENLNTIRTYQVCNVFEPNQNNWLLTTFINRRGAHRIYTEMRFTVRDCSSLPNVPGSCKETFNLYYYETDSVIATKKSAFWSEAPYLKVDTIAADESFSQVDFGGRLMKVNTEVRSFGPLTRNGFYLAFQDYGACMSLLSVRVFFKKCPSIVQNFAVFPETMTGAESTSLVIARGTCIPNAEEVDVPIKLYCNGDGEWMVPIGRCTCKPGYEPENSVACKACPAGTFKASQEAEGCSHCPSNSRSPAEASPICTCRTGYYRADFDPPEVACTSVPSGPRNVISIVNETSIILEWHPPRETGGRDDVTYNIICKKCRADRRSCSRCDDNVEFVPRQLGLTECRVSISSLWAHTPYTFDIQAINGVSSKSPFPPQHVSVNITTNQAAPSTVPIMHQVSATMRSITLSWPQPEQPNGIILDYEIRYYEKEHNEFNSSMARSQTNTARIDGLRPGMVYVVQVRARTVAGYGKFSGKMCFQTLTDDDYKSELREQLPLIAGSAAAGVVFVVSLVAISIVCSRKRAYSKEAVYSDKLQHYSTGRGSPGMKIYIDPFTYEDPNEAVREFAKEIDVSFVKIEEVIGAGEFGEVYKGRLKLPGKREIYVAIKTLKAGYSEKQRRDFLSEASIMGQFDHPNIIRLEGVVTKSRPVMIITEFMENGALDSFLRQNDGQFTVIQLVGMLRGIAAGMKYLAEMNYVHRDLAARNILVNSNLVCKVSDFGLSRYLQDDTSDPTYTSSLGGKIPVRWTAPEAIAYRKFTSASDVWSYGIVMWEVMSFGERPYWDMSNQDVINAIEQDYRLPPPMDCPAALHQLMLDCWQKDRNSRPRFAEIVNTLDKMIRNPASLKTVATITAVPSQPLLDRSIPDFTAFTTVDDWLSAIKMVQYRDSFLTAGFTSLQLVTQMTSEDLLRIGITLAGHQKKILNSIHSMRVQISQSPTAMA
# [9] = target: T2, Ephrin type-B receptor 1 (Homo sapiens); conditions: at 10 µM
# [10] = target: T3, Ephrin type-B receptor 2 (Homo sapiens) (UniProt P29323); conditions: at 1 µM
# T3 sequence (whole entry): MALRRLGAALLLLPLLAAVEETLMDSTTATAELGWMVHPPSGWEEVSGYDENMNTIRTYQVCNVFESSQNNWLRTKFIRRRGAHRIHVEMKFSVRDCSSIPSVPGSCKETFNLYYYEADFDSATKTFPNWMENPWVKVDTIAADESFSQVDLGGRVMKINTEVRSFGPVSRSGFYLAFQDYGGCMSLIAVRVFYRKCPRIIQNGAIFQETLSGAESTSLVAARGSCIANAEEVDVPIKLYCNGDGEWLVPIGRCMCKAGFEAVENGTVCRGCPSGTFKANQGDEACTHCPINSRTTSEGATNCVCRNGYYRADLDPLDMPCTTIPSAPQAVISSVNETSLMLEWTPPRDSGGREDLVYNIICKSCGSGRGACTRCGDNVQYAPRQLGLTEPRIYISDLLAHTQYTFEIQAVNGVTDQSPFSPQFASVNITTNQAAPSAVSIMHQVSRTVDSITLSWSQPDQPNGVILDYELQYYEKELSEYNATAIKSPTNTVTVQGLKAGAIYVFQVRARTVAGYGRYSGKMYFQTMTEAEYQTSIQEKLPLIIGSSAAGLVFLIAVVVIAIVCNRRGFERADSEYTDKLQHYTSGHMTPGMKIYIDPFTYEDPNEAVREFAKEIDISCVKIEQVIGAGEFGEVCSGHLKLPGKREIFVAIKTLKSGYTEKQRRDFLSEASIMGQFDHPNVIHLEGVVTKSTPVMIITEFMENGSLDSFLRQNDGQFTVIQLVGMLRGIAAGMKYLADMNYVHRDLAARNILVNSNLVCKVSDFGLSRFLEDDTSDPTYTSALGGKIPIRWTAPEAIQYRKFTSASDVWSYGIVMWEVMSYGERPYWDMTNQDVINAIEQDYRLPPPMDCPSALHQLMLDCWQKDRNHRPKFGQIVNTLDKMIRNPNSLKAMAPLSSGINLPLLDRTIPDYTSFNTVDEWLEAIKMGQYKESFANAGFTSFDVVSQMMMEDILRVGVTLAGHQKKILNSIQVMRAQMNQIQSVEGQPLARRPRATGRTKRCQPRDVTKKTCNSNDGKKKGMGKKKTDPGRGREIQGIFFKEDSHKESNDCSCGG
# [11] = target: T3, Ephrin type-B receptor 2 (Homo sapiens); conditions: at 10 µM
# [12] = target: T4, Ephrin type-B receptor 3 (Homo sapiens) (UniProt P54753); conditions: at 1 µM
# T4 sequence (whole entry): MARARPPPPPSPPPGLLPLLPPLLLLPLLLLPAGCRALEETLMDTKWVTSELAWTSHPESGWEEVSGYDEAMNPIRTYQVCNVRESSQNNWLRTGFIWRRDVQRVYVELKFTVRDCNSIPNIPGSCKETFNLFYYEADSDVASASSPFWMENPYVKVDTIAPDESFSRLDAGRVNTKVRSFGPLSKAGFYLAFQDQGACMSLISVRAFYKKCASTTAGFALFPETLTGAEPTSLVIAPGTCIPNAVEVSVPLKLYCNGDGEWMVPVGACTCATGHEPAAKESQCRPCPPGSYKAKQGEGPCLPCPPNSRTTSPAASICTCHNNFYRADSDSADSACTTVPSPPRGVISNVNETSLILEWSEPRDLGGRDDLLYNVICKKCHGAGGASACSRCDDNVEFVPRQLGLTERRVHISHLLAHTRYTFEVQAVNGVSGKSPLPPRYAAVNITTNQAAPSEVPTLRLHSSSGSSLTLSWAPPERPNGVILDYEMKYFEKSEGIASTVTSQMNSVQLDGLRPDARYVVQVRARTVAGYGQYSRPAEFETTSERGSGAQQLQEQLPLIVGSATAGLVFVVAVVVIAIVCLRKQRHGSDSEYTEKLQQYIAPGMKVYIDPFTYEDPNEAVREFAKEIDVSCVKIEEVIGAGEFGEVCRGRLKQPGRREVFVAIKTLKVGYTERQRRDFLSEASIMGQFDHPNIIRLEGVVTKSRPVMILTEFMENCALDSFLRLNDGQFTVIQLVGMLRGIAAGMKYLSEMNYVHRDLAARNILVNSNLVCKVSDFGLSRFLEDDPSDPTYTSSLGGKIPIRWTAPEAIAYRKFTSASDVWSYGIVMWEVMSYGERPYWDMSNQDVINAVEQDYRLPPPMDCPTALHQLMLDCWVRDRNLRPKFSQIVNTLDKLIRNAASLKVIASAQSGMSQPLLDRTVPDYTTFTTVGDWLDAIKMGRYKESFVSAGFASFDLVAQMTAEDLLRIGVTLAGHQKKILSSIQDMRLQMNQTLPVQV
# [13] = target: T4, Ephrin type-B receptor 3 (Homo sapiens); conditions: at 10 µM
# [14] = target: T5, Ephrin type-B receptor 4 (Homo sapiens) (UniProt P54760); conditions: at 1 µM
# T5 sequence (whole entry): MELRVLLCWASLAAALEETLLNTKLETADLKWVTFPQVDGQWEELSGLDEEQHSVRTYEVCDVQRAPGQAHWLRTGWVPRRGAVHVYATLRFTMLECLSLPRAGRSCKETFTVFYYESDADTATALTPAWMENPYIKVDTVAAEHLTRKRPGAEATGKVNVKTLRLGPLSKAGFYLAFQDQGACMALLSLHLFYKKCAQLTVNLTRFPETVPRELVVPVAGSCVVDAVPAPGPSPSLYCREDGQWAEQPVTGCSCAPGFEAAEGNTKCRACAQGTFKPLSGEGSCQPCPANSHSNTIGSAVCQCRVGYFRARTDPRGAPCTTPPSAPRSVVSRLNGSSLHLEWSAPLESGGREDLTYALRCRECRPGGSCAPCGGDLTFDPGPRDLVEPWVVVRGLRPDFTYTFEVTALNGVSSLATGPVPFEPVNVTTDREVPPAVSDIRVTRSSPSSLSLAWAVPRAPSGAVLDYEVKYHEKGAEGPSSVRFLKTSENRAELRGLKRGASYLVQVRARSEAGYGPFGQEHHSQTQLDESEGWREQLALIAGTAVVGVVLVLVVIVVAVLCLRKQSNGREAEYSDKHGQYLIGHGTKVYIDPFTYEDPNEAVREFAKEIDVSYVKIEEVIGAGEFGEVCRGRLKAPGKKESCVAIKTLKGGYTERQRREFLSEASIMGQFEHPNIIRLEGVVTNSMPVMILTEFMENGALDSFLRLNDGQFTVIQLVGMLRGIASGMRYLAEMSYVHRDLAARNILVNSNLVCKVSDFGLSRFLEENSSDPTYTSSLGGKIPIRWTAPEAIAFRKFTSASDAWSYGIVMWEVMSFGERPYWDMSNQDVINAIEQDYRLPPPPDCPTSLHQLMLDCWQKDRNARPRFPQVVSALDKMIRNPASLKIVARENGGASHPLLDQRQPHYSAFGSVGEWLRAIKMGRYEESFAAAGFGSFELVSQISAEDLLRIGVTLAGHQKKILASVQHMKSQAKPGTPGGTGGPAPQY
# [15] = target: T5, Ephrin type-B receptor 4 (Homo sapiens); conditions: at 10 µM
# [16] = target: Receptor tyrosine-protein kinase erbB-4 (Homo sapiens) (UniProt Q15303); conditions: at 1 µM
# [17] = target: Receptor tyrosine-protein kinase erbB-4 (Homo sapiens) (UniProt Q15303); conditions: at 10 µM
# [18] = target: Focal adhesion kinase 1 (Homo sapiens) (UniProt Q05397); conditions: at 1 µM
# Ephrin type-A receptor 7 (Homo sapiens), sequence (Q15375 28-998 limits assumed): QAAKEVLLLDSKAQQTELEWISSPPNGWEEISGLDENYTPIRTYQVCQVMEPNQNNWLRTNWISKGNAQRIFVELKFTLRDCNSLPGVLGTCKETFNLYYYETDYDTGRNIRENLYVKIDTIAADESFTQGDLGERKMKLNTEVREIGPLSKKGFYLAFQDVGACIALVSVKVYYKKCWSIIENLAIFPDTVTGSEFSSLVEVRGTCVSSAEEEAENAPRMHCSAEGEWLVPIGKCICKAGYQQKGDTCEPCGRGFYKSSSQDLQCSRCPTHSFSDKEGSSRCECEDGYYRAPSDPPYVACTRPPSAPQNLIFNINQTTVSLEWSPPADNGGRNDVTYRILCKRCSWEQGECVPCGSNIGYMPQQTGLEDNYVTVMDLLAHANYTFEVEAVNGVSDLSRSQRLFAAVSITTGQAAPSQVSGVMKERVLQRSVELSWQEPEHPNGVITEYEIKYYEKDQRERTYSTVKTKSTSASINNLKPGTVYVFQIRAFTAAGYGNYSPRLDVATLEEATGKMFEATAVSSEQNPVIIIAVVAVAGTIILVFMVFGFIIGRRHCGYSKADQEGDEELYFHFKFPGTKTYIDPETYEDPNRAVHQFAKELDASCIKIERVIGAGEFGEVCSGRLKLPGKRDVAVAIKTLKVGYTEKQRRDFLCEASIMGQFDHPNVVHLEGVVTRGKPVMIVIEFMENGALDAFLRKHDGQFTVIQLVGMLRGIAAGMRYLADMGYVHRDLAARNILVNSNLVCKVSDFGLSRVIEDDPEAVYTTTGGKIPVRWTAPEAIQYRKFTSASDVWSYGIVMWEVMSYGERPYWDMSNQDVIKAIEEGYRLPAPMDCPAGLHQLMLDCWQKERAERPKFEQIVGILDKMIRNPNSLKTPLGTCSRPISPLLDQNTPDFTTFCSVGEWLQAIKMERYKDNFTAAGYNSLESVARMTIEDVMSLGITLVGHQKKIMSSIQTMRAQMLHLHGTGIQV
# Ephrin type-A receptor 5 (Homo sapiens), sequence (P54756 whole entry): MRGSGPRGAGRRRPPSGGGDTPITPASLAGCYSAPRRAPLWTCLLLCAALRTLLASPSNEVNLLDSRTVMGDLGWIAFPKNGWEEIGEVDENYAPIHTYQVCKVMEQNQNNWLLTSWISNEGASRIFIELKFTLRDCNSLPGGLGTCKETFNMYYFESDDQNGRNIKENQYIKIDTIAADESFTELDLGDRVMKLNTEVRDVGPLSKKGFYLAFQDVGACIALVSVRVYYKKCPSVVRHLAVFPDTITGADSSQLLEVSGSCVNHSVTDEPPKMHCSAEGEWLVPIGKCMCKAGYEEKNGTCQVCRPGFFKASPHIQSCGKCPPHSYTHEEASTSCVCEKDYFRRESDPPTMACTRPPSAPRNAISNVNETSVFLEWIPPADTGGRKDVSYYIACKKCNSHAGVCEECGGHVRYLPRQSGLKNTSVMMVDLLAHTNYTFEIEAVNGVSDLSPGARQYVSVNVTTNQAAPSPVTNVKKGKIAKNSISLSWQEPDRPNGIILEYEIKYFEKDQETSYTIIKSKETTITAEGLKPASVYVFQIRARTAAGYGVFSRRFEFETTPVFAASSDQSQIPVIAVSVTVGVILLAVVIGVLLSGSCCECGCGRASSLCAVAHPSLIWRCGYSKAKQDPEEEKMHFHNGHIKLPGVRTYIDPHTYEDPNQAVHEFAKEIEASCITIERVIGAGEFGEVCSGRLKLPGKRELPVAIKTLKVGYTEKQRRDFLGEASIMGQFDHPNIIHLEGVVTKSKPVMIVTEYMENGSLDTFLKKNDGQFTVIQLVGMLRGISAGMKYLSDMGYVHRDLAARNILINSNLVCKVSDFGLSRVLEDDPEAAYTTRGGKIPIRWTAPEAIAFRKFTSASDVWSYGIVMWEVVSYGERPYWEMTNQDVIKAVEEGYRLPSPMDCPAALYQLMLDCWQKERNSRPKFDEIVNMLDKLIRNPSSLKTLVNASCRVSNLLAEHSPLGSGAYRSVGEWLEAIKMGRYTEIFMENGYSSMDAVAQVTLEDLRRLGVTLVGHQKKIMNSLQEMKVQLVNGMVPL
# Receptor tyrosine-protein kinase erbB-4 (Homo sapiens), sequence (Q15303 whole entry): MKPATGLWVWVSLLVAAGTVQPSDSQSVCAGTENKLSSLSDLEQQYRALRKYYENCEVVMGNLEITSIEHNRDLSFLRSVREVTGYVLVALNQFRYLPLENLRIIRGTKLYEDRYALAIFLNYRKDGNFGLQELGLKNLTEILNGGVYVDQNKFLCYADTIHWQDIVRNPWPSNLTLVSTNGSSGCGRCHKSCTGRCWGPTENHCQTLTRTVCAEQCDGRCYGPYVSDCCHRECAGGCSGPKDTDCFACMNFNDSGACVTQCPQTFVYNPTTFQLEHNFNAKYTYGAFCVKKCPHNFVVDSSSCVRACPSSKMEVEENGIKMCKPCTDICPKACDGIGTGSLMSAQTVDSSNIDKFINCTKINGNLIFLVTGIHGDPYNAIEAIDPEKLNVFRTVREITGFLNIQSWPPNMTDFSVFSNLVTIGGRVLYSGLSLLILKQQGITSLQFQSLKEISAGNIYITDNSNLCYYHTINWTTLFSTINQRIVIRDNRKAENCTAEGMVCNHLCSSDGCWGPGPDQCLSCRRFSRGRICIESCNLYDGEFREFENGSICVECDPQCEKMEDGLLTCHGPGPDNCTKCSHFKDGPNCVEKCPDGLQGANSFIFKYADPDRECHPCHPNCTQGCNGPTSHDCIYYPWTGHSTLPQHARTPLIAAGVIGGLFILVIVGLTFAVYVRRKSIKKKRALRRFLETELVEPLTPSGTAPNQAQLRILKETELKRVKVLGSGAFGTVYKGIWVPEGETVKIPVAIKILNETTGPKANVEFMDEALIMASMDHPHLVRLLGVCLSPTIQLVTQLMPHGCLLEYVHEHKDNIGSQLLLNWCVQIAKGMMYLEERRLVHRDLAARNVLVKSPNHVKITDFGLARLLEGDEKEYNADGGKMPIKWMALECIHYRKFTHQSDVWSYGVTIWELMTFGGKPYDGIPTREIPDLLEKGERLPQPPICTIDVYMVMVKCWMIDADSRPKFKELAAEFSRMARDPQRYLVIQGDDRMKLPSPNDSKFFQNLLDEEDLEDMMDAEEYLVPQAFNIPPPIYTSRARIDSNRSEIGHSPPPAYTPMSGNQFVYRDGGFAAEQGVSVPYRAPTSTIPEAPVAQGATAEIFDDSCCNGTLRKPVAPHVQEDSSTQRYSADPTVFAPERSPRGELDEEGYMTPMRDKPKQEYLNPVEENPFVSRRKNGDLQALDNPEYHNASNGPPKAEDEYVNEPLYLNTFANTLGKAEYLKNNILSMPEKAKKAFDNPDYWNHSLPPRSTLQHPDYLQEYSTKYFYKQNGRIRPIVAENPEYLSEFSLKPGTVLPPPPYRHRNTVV
# Ephrin type-A receptor 4 (Homo sapiens), sequence (P54764 whole entry): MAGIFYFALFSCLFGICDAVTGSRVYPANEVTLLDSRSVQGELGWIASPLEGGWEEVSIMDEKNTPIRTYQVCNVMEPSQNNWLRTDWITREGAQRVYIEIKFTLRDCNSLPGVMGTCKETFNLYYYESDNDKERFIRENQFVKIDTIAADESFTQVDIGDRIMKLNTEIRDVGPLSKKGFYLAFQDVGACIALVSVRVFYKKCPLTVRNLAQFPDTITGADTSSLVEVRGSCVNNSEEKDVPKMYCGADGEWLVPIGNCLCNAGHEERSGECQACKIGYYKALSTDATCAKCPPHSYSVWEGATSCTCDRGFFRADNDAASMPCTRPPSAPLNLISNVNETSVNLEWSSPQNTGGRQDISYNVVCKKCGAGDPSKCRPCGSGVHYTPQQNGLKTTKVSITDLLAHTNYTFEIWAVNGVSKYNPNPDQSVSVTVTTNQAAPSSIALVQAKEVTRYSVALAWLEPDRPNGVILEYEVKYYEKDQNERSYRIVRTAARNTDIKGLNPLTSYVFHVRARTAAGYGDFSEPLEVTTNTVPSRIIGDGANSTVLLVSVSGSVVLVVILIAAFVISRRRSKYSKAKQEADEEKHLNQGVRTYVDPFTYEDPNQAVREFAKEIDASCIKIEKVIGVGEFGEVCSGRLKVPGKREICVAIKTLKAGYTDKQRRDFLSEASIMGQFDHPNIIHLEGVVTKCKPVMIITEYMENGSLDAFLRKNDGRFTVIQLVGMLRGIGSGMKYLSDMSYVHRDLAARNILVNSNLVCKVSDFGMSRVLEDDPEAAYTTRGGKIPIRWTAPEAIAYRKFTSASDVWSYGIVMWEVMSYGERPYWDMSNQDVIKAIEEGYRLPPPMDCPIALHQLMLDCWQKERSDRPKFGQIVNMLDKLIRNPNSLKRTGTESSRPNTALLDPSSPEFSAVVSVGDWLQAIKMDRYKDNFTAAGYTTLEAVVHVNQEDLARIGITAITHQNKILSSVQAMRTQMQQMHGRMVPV
smiles,measurement,setting,value
CCCCc1c(-c2ccc(OC)cc2)[nH]c2nccnc12,residual activity,[1],49%
same,residual activity,[2],108%
same,residual activity,[3],105%
same,residual activity,[4],100%
same,residual activity,[5],83%
same,residual activity,[6],77%
same,residual activity,[7],73%
same,residual activity,[8],61%
same,residual activity,[9],61%
same,residual activity,[10],101%
same,residual activity,[11],89%
same,residual activity,[12],121% (inactive)
same,residual activity,[13],109%
same,residual activity,[14],78%
same,residual activity,[15],81%
same,residual activity,[16],120%
same,residual activity,[17],102%
same,residual activity,[18],67%
